Screening results: PubChem BioAssay, National Center for Advancing Translational Sciences (NCATS)
The sample as a whole holds a higher share of hits than the screen did.
Pf Dd2 inh: Plasmodium falciparum Dd2 growth inhibition | Potency, µM (highest dose often 28.9 µM), for the others: at the highest dose activity, negative = inhibition, most hits filed as inhibitors | P. falciparum Dd2 growth, SYBR Green, 72 h | AID 1347417 | 120,000 tested, 4.3% active; active = well fitted inhibition curve with a large enough effect;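 also: plate controls were DMSO vehicle for no effect and reference drug for full effect; nearly all actives have a fitted effect of over 65% in size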
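Infected erythrocytes (Dd2, 0.3% parasitemia, 2.5% hematocrit final) are added to compound in RPMI-1640/Albumax II medium, grown 72 h at 37C in low oxygen, then lysed with saponin/Triton-X containing SYBR Green and read by fluorescence.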
Active calls of the source: *; i = inactive; [ ] = dose if it differs, or a comment. Potency is read from the fitted curve at half-maximal effect.

SMILES | Pf Dd2 inh
Cc1cc(CN2CCC(n3cc[nH]c3=O)CC2)no1 | 29%[44.1 µM]
CCOC(=O)c1ccc(NC(=O)N2Cc3[nH]cnc3C[C@H]2c2nc(-c3ccc(C)cc3)no2)cc1 | -8%
CN1CCC(N2C[C@@H]3C[C@H]2C(=O)N(Cc2ccc(OC(F)(F)F)cc2)c2ccccc2O3)CC1 | 10µM*
Cn1cc([C@@H](NC(=O)CCn2nnc3ccccc32)C2CC(O)C2)cn1 (stereo not given in full) | -23%
CNC(=O)[C@@H]1CN(Cc2ccc(F)cc2F)C[C@H]1CO | -19%
CN1[C@@H](CCC(=O)N2CCC(O)CC2)CNC(=O)[C@@H]2[C@H]1CCN2Cc1ccc(F)cc1 | 13%[44.1 µM]
COc1ccc(-c2cn(C)c(=O)n3cc(CN4CC[S+](=O)([O-])CC4)nc23)cn1 | -1%[44.1 µM]
CC(C)CN1C[C@@H](C(=O)O)C[C@@H](C(=O)Nc2ccc(F)cc2)C1 | 3%
Cn1nnnc1SCCNCc1ccccc1Cl | -23%
COC1CN(C2CCN(C(=O)Cc3ccccc3)CC2)C12CCOCC2 (stereo not given) | i
CCCCN(CCCC)CCNC(=O)c1cn(CC)c2ccc(S(=O)(=O)N3CCc4ccccc4C3)cc2c1=O | -25%
Cc1cc(C)cc(C(=O)NCCn2ccn3nc(-c4ccc(F)cc4)cc3c2=O)c1 | i
CCC(NC(=O)c1cc(OC)ccc1OC1CCN(C(C)=O)CC1)c1ccncc1 (stereo not given) | 6%
Cc1ccc(-n2c3c(c(=O)[nH]c2=O)C(NS(=O)(=O)c2ccc(C)cc2)(C(F)(F)F)C(=O)N3)cc1 (stereo not given) | 22%
O=S(=O)(Nc1ncc(CN2CC[C@H]3CNC[C@H]32)cn1)c1ccccc1 | -4%
Cc1cc(C)cc(NC(=O)Cn2c(N3CCc4ccccc4C3)nc(C)cc2=O)c1 | -9%
O=C(NCCc1noc(C(F)(F)F)n1)[C@H]1CCC[C@H](O)C1 | -1%
O=[S+]1([O-])NCC2(CCN(Cc3ccc(F)cc3)CC2)Nc2ccccc21 | 8.9µM*
O=C(c1cnccn1)N1CCC(c2nc(C3CC3)no2)C1 (stereo not given) | i
COc1cccc(C(=O)N2CCC3(C2)C(=O)N(CCc2ccccc2)c2ccccc23)c1 (stereo not given) | 7.9µM*
COCCNC(=O)C(NC(=O)c1cccs1)C1CCN(C(=O)c2cccs2)CC1 (stereo not given) | -3%
CCCN1CCN(CCCNC(=O)c2cc3c(Cl)nc4ccccc4c3s2)CC1 | 10µM*
COc1ccccc1CN(Cc1ccccc1OC)C[C@@H]1C=C(C)[C@H](Cc2nc3c(C)cccc3[nH]2)C[C@H]1C(C)C | -8%
O=C(c1ccco1)N1CCCC(c2nc(CCOCC3CCOCC3)no2)C1 (stereo not given) | -18%
CC1(c2ccccc2)N(Cc2ncccn2)C(=O)OC12CCN(C(=O)Cc1ccc(Cl)cc1)CC2 (stereo not given) | 13µM*
SMILES | Pf Dd2 inh
Cc1ccc(-c2nc3ccc(Cl)cn3c2Nc2ccccc2C)s1 | -1%
Cc1c(CCNC(=O)c2ccc(C(C)(C)C)cc2)sc2nc(-c3ccc(F)cc3)nn12 | 11µM*
CCOC(=O)c1cccc(Nc2nc(-c3ccccc3)no2)c1 | -7%
Cc1ccccc1NC(=O)C1=NO[C@@H]2CN(CCc3ccccc3)C[C@H]12 | -15%[44.1 µM]
CCC(C)NC(=O)Cn1c(C)ccc(NC(=O)Nc2ccc(C)cc2)c1=O (stereo not given) | i
CC(C)CCN(C)Cc1cccn1C | i
COc1ccc(Cl)cc1NC(=O)c1cc2nc(-c3ccc(C)cc3)cc(C(F)(F)F)n2n1 | 19%
CCN(CC)C(=O)[C@@H]1CCC[C@@H](N(C)C)CN(C)C(=O)C1 | 18%[44.1 µM]
CN(Cc1cccnc1)Cc1nc(C2(O)CCN(C3CCCC3)CC2)cs1 | i
Cc1cccc(C(=O)N2CCCC(c3nn[nH]n3)C2)c1 (stereo not given) | 12%
COc1ccc(-c2ccnc(N[C@H]3CO[C@H]4[C@@H]3OC[C@H]4OC(=O)Nc3cccc(OC)c3)n2)cc1 | -8%
CC1(c2ccccc2)N(Cc2ccccc2F)C(=O)OC12CCN(C(=O)Cc1ccc(O)cc1)CC2 (stereo not given) | -6%
CCOc1cc(C2C(C(=O)OC)=C(C)NC3=C2C(=O)c2ccccc23)c(Br)cc1O (stereo not given) | -6%
COc1ccc(NC(=O)Cn2nc3n(c2=O)CCCC3)cc1 | 15%
c1ccc(CN2Cc3[nH]cnc3C[C@H]2c2nc(-c3ccncc3)no2)cc1 | 10µM*
COCCNC(=O)c1ccc(OC2CCN(C(=O)[C@@H](C)N)CC2)c(Cl)c1 | -13%
N#Cc1cccc(C(=O)N2CCCOCCNC(=O)CC2)c1 | i
COc1ccccc1-c1ccc2ncc(Nc3ccccc3)n2n1 | 7.9µM*
Cc1cc(C)n(CCC(=O)NCCC2CCN(C(=O)Nc3ccccc3)CC2)n1 | -10%
CCOc1ccc(CNC(=O)CCC(=O)N2CC3CCCN3c3ccccc32)cc1 (stereo not given) | 13µM*
Cc1ccc(C)c(C(=O)Nc2ccc3c(N4CCCC4)ncnc3c2)c1 | 2.5µM*
CCn1c(=O)cc(OCC(=O)N2CCN(c3cccc(C)c3C)CC2)c2ccccc21 | 46%
Nc1cc(=O)nc(SCC(=O)Nc2ccc(F)cc2)n1CCc1ccccc1 | 38%
Cc1cc(Cl)ccc1NS(=O)(=O)c1ccc2c(c1)CCN2S(C)(=O)=O | 0%
COc1ccc(NC(=O)c2c(NC(=O)COc3ccc(Cl)cc3)sc3c2CCCCC3)cc1 | 3.2µM*
SMILES | Pf Dd2 inh
COCCNC(=O)[C@H]1C[C@H](Oc2cccnc2)CN1C(=O)c1cccc(OC)c1 | 3%
Cc1ccc(C)c(NC(=O)N2CC(n3cc(COc4ccccc4)nn3)C2)c1 | -8%
CCCC(=O)NCCc1nc2ccccc2n1Cc1c(F)cccc1Cl | -21%
COc1ccc(-c2nc3c([nH]2)CN(S(=O)(=O)N2CCCC2)CC3)cn1 | -22%
O=C(NCCN1CCCC1)C1Cn2cccc2C(=O)N1Cc1cccnc1 (stereo not given) | 19%
COc1ccc2c(c1)c(=O)c(C(=O)c1ccc(C)cc1)cn2Cc1ccccc1F | 13µM*
O=C(NCCOc1ccccc1)c1nc2c(o1)CCN(Cc1cccc(F)c1)CC2 | i
CN(C)CCN(C)[C@@H]1[C@H](O)[C@H](CO)O[C@@H]1CNC1CCN(C)CC1 | 9%
Cn1cc(CN2Cc3c(cc(N4CCOCC4)nc3-c3ccc(CO)cc3)C2=O)cn1 | i
COCCN1C(=O)c2ccccc2C(C(=O)N2CCOCC2)C12CCCCC2 (stereo not given) | -8%
CCCCOc1ccc(C(=O)N2CCC[C@H]2c2nc(-c3ccc(OC)cc3)no2)cc1 | 11µM*
CCc1ccccc1NC(=O)c1c(NC(=O)c2ccccc2)sc2c1CCCC2 | 42%
CCN1CCN(c2cc(C)c3cc(NC(=O)c4cccc(C(F)(F)F)c4)ccc3n2)CC1 | 5.6µM*
Cn1nc(C2CCCN2)c2c(C(=O)N3CCOCC3)cc(C3CC3)nc21 (stereo not given) | 0%
O=C(Nc1ccc(Cl)cc1)c1cc2n(n1)CC(c1ccc3c(c1)OCO3)OC2 (stereo not given) | i
Cc1ccc(C(=O)c2cn(Cc3ccccc3F)c3cc4c(cc3c2=O)OCCO4)cc1 | -10%
Cc1ccc(C(=O)N2CCn3c(nn(-c4ccc(F)cc4F)c3=O)C2)cc1 | 12%
NC(=O)Cc1c[nH]c2ncc(-c3ccc(Oc4ccccc4)cc3)cc12 | i
Cn1ccnc1CN[C@@H]1CO[C@H](CNC(=O)c2ccc(F)cc2)[C@H]1O | -12%[44.1 µM]
